Compounds without any hit were thinned out: in the full panel of roughly 83,000, 20% have a hit.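 Testing used 96-well plates and a 48-hour single-concentration exposure. Example: -40 means 40% of the starting cells died.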 Values without a mark were called inactive. Active and inactive are the calls of the source. Rule for the calls: active = growth percent below 10; inactive = the rest.
What follows are compounds tested on MDA-MB-231 breast (assay: NCI-60 one-dose screen, 48 h (100 = growth as untreated, 0 = no growth, -100 = all killed)). Conditions: 10 µM unless noted.
Cc1nn(-c2ccccc2)c(Cl)c1/C=C/C(=O)c1ccc(F)cc1 showed a growth of 97.9%.
For COc1cc2oc(-c3cccc(C(=O)Nc4ccc(Br)cc4)c3)cc(=O)c2c(OC)c1OC, the growth was 30.8%.
CC1=C(C(=O)/C=C/c2c[nH]c3ccccc23)C(c2ccccc2)NC(=S)N1 (stereo not drawn) was tested, and the growth was 85.3%.
CCCCCN1C=C/C(=C\C(=O)N(C)c2ccc(Oc3ccccc3)cc2)c2ccccc21 was tested, and the growth was 76.9%.
Compound Cn1cc(-c2nc(-c3c[nH]c4c(Cl)nccc34)cs2)c2cc(Br)ccc21 has a growth of 96.9%.
Work on COc1ccc(/C=C2\Oc3cc(OCCCN4CCCCC4)ccc3C2=O)cc1OC yielded a growth of 78.6%.
Cc1cc2nc3c4cc(C=O)ccc4n(CCN(C)C)c3nc2cc1C showed a growth of 24%.
Work on S=c1cc(S)c2cc(Br)ccc2[nH]1 yielded a growth of 81.5%.
With O=C(/C(=C\c1ccc([N+](=O)[O-])cc1)S(=O)Cc1ccc(Cl)cc1)c1ccc(Cl)cc1 (stereo not drawn) the growth was 76.2%.
Compound COc1cc(CC(=O)c2ccc(O)c(OC)c2)ccc1O has a growth of 88.6%.
With O=C(NCCc1ccccc1)Nc1ccc2cc3ccc(NC(=O)NCCc4ccccc4)cc3nc2c1 the growth was -17.5% (active).
Work on C=C(C)[C@@H]1CC[C@]2(C(=O)N3CCN(C)CC3)CC[C@]3(C)[C@H](CC[C@@H]4[C@@]5(C)C/C(=C/c6cccnc6)C(=O)C(C)(C)[C@@H]5CC[C@]43C)[C@@H]12 yielded a growth of 74.9%.
In the case of COc1cc2nc(-c3ccc(Cl)cc3)cc(OCCCN3CCC(O)CC3)c2cc1OC, the growth is reported as 26.1%.
O=S(=O)(NCCNc1nccc(-c2c(-c3cccc(O)c3)nc3occn23)n1)c1ccccc1 was tested, and the growth was 66.5%.
Compound NC(=NCCCOc1ccc(F)cc1)Nc1ccc(Cl)cc1 has a growth of 53.7%.
For C#Cc1cccc(NC(=O)c2cccc(NC(=O)CCl)c2)c1, the growth was -80.5% [8.25 µM] (active).
For CCN1Cc2nc3sc(C)c(C)c3c(=O)n2C=C1C, the growth was 58.3%.
In the case of O=C1Nc2cc(-c3cccc([N+](=O)[O-])c3)ccc2/C1=C/c1ccc[nH]1, the growth is reported as 39.5%.
C[C@H]1[C@H](C)CC[C@]2(C(=O)NCC#CCN3CCN(C)CC3)CC[C@]3(C)C(=CC[C@@H]4[C@@]5(C)Cc6c([nH]c7ccccc67)C(C)(C)[C@@H]5CC[C@]43C)[C@H]12 gave a growth of 63.8%.
For COc1cc(/C=C/c2cc(O)c(C(C)=O)c(O)c2)cc2c1O[C@]1(C)CC[C@@H](O)C(C)(C)[C@H]1C2, the growth was 37.6%.
N#CC1=C(N)Oc2c(cnn2-c2ccc([N+](=O)[O-])cc2[N+](=O)[O-])C1c1ccccc1 (stereo not drawn) was tested, and the growth was 105%.
In the case of COc1ccc(C(=O)c2cc(C)c(OC)c(C)c2)c(OC)c1N(C(=O)CCl)C(=O)CCl, the growth is reported as -1.61% (active).
With CCC(=O)Oc1ccc(/C(=C(\C)c2ccccc2)c2ccc(OCCN3CCCCC3)cc2)cc1 the growth was 91.1%.
Cc1ccc(NC(=O)c2cc(-c3nc4ccccc4s3)c(=O)n(NS(=O)(=O)c3ccc(Cl)cc3)c2N)cc1 was tested, and the growth was 96.1%.
O=C1Nc2ccc(F)cc2/C1=C\c1c(-c2ccccc2)nc2ccccn12 gave a growth of 73.4%.
O=C(NO)c1ccc(-n2nc(-c3ccccc3)c3ccccc32)cc1 showed a growth of 40.3%.
With O=C1Nc2ccccc2/C1=C\c1c(-c2ccc(F)cc2)nc2ccccn12 the growth was 60.2%.
For Oc1cccc(CCc2ccc(Oc3cc(CCc4cccc(O)c4)cc(O)c3O)cc2)c1, the growth was 72.8%.
Compound CCCCCCCC(=O)OCC/C=C/C1OC1C1OC(=O)/C=C\C=C\C(=O)N(C(C)=O)C(=O)/C=C(/C)CCC2OC2C1OC(=O)NC(C)=O (stereo not drawn) has a growth of 73.9%.
With Cc1ccc(NS(=O)(=O)c2ccc(-c3cnc(C4CC4)o3)cc2)cc1C(F)(F)F the growth was 78.8%.
CNC(=O)c1cncc(Cn2nc(C)c(NC(=O)c3ccc(COc4ccc(C(F)(F)F)cc4C)cc3)c2C)c1 was tested, and the growth was 78.2%.
Cc1cc(C)c(S(=O)(=O)Oc2ccccc2[N+](=O)[O-])c(C)c1 showed a growth of 33.2%.
In the case of C=C1C(=O)O[C@H]2[C@H]1CC/C(CNC(=O)C(C)c1ccc(CC(C)C)cc1)=C\CC[C@@]1(C)O[C@@H]21 (stereo partly drawn), the growth is reported as -1.8% (active).
NC(=S)N1N=C(c2ccccc2)CC1c1cn(-c2ccccc2)nc1-c1ccc(OCc2ccccc2)cc1 (stereo not drawn) was tested, and the growth was 99.2%.
CN1CCN(C(=O)[C@]23CCC(C)(C)C[C@H]2C2=CC[C@@H]4[C@@]5(C)C/C(=C/c6cccnc6)C(=O)C(C)(C)[C@@H]5CC[C@@]4(C)[C@]2(C)CC3)CC1 was tested, and the growth was 59.8%.
O=C1Nc2cc(-c3cccc(O)c3)ccc2/C1=C/c1ccc[nH]1 was tested, and the growth was -15.8% (active).
COc1ccc(/C=C/c2nc(Nc3ccc(S(=O)(=O)NC(C)=O)cc3)c3ccccc3n2)cc1 was tested, and the growth was 72.4%.
Compound CCNC(=O)Oc1ccc(/C(=C(\C)c2ccccc2)c2ccc(OCCN3CCCCC3)cc2)cc1 has a growth of 70.7%.

Reference: PubChem BioAssay (NCI)
